DT40 TDP1 no CPT = qHTS for Inhibitors of human tyrosyl-DNA phosphodiesterase 1 (TDP1): qHTS in cells in absence of CPT. DT40 Tdp1-/- hTDP1 cells, no CPT, ATP luminescence, 48 h. Potency, µM (series often up to 46.2 µM), for the others: top-dose activity change, negative = growth inhibition, usual class: inhibitors. 420,000 tested, 15% active; note: nearly all actives have a fitted effect of over 55% in size
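Cells were dispensed at 400 per well, compounds added by pin tool, plates incubated ≥48 hr at 37 °C, then CellTiter-Glo added for 30 min at room temperature before luminescence reading. Line: DT40 Tdp1-/- complemented with hTDP1; camptothecin omitted.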
HT1080 IDH1KD tx = HT-1080 IDH1 knockdown cell toxicity (counter line). HT-1080 IDH1 knockdown viability, ATP luminescence, 48 h. Potency, µM (highest dose often 46.1 µM), for inactives: at the highest dose activity, negative = toxicity, hits mostly cytotoxic. 360,000 tested, 2% active. AID 686971;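 note: 0% = DMSO wells and -100% = cell-free medium wells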
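% activity derives from luminescence (CellTiter-Glo), normalised to DMSO and no-cell wells. HT-1080-IDH1KD cells, 750/well, had 48 h compound exposure at 37 °C.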
DT40 TDP1 CPT = DT40-hTDP1 cell growth loss with CPT | chicken DT40 Tdp1-/-;hTDP1 cells + 20 nM CPT, ATP luminescence, 48 h | 420,000 tested, 12% active | Potency, µM (series often up to 46.2 µM), for inactives: at the top dose activity change, negative = growth inhibition, most hits filed as inhibitors; note: nearly all actives have a fitted effect of over 55% in size
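Chicken DT40 Tdp1-/- cells stably complemented with human TDP1 were seeded at 400 cells/well in medium containing 20 nM camptothecin, exposed to pin-transferred compounds, and grown at 37 °C for at least 48 hr. Viability was read as ATP luminescence.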
HT1080-NT tox = kills 2HG-producing HT-1080-NT fibrosarcoma cells. HT-1080-NT fibrosarcoma viability, CellTiter-Glo ATP luminescence, 48 h. Potency, µM (highest dose often 46.1 µM), for inactives: at the highest dose activity, negative = less viability, most hits filed as cytotoxic. 360,000 tested, 1.6% active. AID 686970;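 note: NT is the 2HG producing partner of a matched IDH1 knockdown line; 0% = DMSO-treated cells and -100% = media-only wells without cells; nearly all actives have a fitted effect of over 55% in size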
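750 cells/well, RPMI + 5% FBS; 2 h settle, compound pin-transfer, 48 h at 37 degrees C. CellTiter-Glo 10 min RT, luminescence. Normalized to DMSO and media-only wells.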
KB-3-1 cytotox = kills parental KB-3-1 adenocarcinoma cells; KB-3-1 viability, CellTiter-Glo ATP luminescence, 72 h; Potency, µM (titrated, usually from 46.1 µM), usual class: cytotoxic; 400,000 tested, 1.4% active; note: nearly all actives have a fitted effect of over 60% in size
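KB-3-1 cells, DMEM (no phenol red) + 10% FBS; compound by pin transfer, 72 h, 37 °C. Readout: CellTiter-Glo luminescence after 10 min. Data normalized, curve-fitted.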
KB-V1 cytotox = kills drug-selected multidrug resistant KB-V1 cells; Potency, µM (highest dose often 46.1 µM), most hits filed as cytotoxic; 400,000 tested, 3.4% active; AID 1347076; KB-V1 MDR cells viability, CellTiter-Glo, 72 h; note: nearly all actives have a fitted effect of over 60% in size
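qHTS viability screen in drug-selected KB-V1 MDR cells: 72 h compound treatment at 37 degrees C, ATP luminescence end point.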
* hit, by the source's call; i = inactive; u = inconclusive; x = not tested or not shown; [ ] = remark or other dose. Hits are enriched below; roughly 19% of the tested compounds scored in any of these assays. Calls come from the whole dose curve; as a rule, active = well fitted curve in the direction sought with a large enough effect; inconclusive = small, poorly fitted or top-dose-only effect, or another doubt; inactive = no such curve, though single readings can be large; an effect the other way counts as inactive or inconclusive. Unless noted, % is set by controls: 0 for no effect and ±100 for the full control effect; potency is the fitted concentration of half-maximal effect.

SMILES | DT40 TDP1 no CPT | HT1080 IDH1KD tx | DT40 TDP1 CPT | HT1080-NT tox | KB-3-1 cytotox | KB-V1 cytotox
O=C(Nc1cccc(F)c1F)C1CCN(c2ncccn2)CC1 | -22.7% | x | -19.5% | x | i | i
CCN(CC)c1ccc(/C=C2/SC(=O)N(C(C)C)C2=O)o1 | 2.31µM* | u | -91.0% | 13µM* | u | i
Cc1cc(NC(=O)C2CCN(S(=O)(=O)c3ccc4[nH]c(=O)oc4c3)CC2)ccc1Br | u | x | u | x | i | i
O=C(c1n[nH]c(=O)c2ccccc12)N1CCN(S(=O)(=O)c2ccccc2Cl)CC1 | u | -2.0% | u | 0.2% | i | i
c1ccc2c(OCCCCN3CCCC3)cccc2c1 | 25.9µM* | -11.5% | u | -12.3% | i | i
O=C(Nc1c2c(nn1-c1ccc(Cl)cc1)CS(=O)(=O)C2)c1ccc(Br)cc1 | 16.4µM* | x | 23.1µM* | x | i | u
Cc1cccc(CNC(=O)c2ccc3nc(-c4ccccc4)c(-c4ccccc4)nc3c2)c1 | u | x | 20.6µM* | x | i | i
C=CCN(C(=O)CNC(=O)c1ccco1)C(C(=O)NC1CCCCC1)c1ccc(OC)cc1OC (stereo not given) | -2.3% | 2.6% | -15.9% | 10.5% | i | i
C/C(=N\NC(=O)CN1CCN(S(=O)(=O)c2ccc(C)cc2)CC1)c1ccc(O)cc1 | 2.2% | 0.9% | 5.4% | -0.9% | i | i
O=C(NCc1ccco1)C(C(=O)c1ccccc1)n1ccccc1=O (stereo not given) | u | -2.2% | -0.3% | -3.4% | i | i
O=C(Cc1coc2ccc3ccccc3c12)NCc1ccccc1 | u | u | u | u | i | u
CC1CCN(c2ccc3c(c2)S(=O)(=O)c2cccc(C(=O)NC4CC4)c2C3=O)CC1 | u | 1.9% | u | -3.0% | i | i
CC1=C(C(=O)OCc2ccc3c(c2)OCO3)C(c2ccccc2OCc2ccccc2)NC(=O)N1 (stereo not given) | 25.9µM* | u | u | u | i | u
CC(=O)/C(=C\Nc1ccc(OCc2ccccc2)cc1)c1ccccc1 | 29.1µM* | 18.6% | 18.4µM* | 6.2% | i | u
CCOc1cccc(CNc2ccc(O)cc2)c1OCc1ccc(Cl)cc1 | u | -1.9% | 14.6µM* | -15.8% | i | i
Cc1cccc(C(=O)n2nc(-c3cccnc3)nc2NCc2ccc(F)cc2)c1 | -26.6% | x | -14.1% | x | i | i
CN(CC(=O)Nc1cc(S(=O)(=O)N2CCCC2)ccc1Cl)Cc1ccc2c(c1)OCO2 | u | -14.8% | -96.6% | -20.0% | u | i
O=C(Nc1ccc(F)cc1)c1ccc2c(=O)n3c(nc2c1)CCCCC3 | 16.4µM* | 2.6% | u | 0.9% | i | u
CC(=O)Nc1c(Cl)cc2c(c1Cl)Cc1ccccc1-2 | u | 4.7% | u | 9.7% | i | i
CN(C)C(=O)c1ccc(SC(=S)NCc2ccccc2)cc1 | 5.8µM* | 1.0% | 5.8µM* | u | 6.51µM* | u
CCCN(CCC)c1nc(NC2CCN(C(=O)OCC)CC2)nc(OC)n1 | 20.6µM* | u | 16.4µM* | u | u | 16.4µM*
ClCc1nc2ccccc2c2ccccc12 | 2.59µM* | 18.4µM* | 4.11µM* | 5.8µM* | u | u
CC1(C)OC(=O)C2=C(C[C@@H](CCc3ccccc3)O[C@H]2CCc2cccc(Cl)c2)O1 | u | -23.5% | u | -0.6% | i | u
CN1CCC(=NNC(=O)c2cn(-c3ccccc3)nc2-c2ccccc2)CC1 | u | -11.7% | -18.2% | 0.0% | i | i
CCC1(c2ccc(F)cc2)NC(=O)N(CC(=O)N2CCc3ccccc32)C1=O (stereo not given) | u | -15.7% | u | -8.9%[9.24 µM] | i | i
SMILES | DT40 TDP1 no CPT | HT1080 IDH1KD tx | DT40 TDP1 CPT | HT1080-NT tox | KB-3-1 cytotox | KB-V1 cytotox
Cn1c(N)c(C(=O)COC(=O)/C=C/c2cccc(Cl)c2)c(=O)n(C)c1=O | -17.8% | 18.9% | -6.7% | 4.4% | i | i
O=C1CC2(CCN(C(=O)c3ccc(Cl)cc3)CC2)Oc2ccccc21 | u | -13.2% | -24.0% | -21.3% | i | u
CCOC(=O)N1CCC(NC(=O)c2ccc3c(c2)N(Cc2ccc(F)cc2)C(=O)c2ccccc2S3=O)CC1 (stereo not given) | u | x | 16.4µM* | x | u | u
O=C(CSc1nc2ccccc2s1)N1c2ccccc2Sc2ccccc21 | u | -15.4% | u | -0.4% | u | 20.6µM*
O=C(CSc1nnnn1C1CC2CCC1C2)Nc1ccnc2ccccc12 (stereo not given) | 0.164µM* | -20.4% | 0.164µM* | -12.7% | i | u
COc1ccccc1Nc1nn2c(=O)c3ccc(C(=O)N4CCC(C)CC4)cc3nc2s1 | 18.4µM* | -22.2% | 23.1µM* | -12.4% | i | i
NNC(=O)c1ccc(CN2CCCCC2)o1 | 0.0% | 0.7% | -17.6% | 1.5% | i | i
Cc1ccc(NC(=O)c2nc(S(=O)(=O)Cc3ccccc3F)ncc2Cl)cc1C | 2µM* | x | 0.891µM* | x | u | u
CNc1cccc(S(=O)(=O)N2CCCN(S(=O)(=O)c3ccc4c(c3)OCCO4)CC2)c1 | x | x | x | x | i | i
Cc1ccc(-c2nnc(N3CCC(C(N)=O)CC3)s2)cc1 | x | x | x | x | u | i
CCOc1ccccc1C(=O)NCCN1CCC(n2c(=O)[nH]c3ccccc32)CC1 | 29.1µM* | -22.2% | 23.1µM* | -13.0% | i | u
COc1ccccc1N1CCN(C(=O)c2ccc3c(=O)n(Cc4ccc5c(c4)OCO5)c(=O)[nH]c3c2)CC1 | 18.4µM* | -20.4% | 16.4µM* | -23.5% | i | i
CC(C)CC1=C/C(=C/c2ccc(-c3ccccc3)o2)C(=O)O1 | 16.4µM* | -6.2% | u | -14.3% | i | i
Cc1ccc(CN2CC(C(=O)NCC(=O)Nc3c(C)cccc3C)CC2=O)cc1 (stereo not given) | -0.2% | 11.7% | 17.7% | -4.5% | i | u
CCOC(=O)C1CCCN(C(=O)COC(=O)c2ccc(C#N)cc2)C1 (stereo not given) | -5.4% | 7.7% | 18.5% | 22.0% | i | i
COc1cccc(/C=C2\CCC(C3CCCC3)C2=O)c1 (stereo not given) | 11.6% | 6.0% | 8.0% | 4.1% | i | i
Cc1sc2nc(CSc3ccccc3)nc(N3CCC(C(N)=O)CC3)c2c1C | 20.6µM* | 6.6% | u | 0.1% | i | u
Cc1cc(Cl)cc(Br)c1OCCCN1C(=O)NC(C)(C)C1=O | -14.2% | 5.2% | -15.7% | -3.6% | u | 18.4µM*
C/C(=N\NC(=S)NC(C)C)c1ccc(Cl)c([N+](=O)[O-])c1 | 18.4µM* | 8.0% | 18.4µM* | 7.2% | i | i

Bioassay records: PubChem, National Center for Advancing Translational Sciences (NCATS)
